Parameters in all cases: scale not given: direction of the effect not stated beside the values
Test [1] deals with Protein translocase subunit SecA (Escherichia coli (strain K12)) (UniProt P10408). The test can be described thus: Assay to Identify E. coli SecA ATPase Inhibitors. It is filed as functional. Particulars: 30 µM.
Test [2] deals with T1, Ubiquitin-activating enzyme e1, putative (Leishmania donovani (strain BPK282A1)) (UniProt E9BSI1).
T1 sequence (whole entry): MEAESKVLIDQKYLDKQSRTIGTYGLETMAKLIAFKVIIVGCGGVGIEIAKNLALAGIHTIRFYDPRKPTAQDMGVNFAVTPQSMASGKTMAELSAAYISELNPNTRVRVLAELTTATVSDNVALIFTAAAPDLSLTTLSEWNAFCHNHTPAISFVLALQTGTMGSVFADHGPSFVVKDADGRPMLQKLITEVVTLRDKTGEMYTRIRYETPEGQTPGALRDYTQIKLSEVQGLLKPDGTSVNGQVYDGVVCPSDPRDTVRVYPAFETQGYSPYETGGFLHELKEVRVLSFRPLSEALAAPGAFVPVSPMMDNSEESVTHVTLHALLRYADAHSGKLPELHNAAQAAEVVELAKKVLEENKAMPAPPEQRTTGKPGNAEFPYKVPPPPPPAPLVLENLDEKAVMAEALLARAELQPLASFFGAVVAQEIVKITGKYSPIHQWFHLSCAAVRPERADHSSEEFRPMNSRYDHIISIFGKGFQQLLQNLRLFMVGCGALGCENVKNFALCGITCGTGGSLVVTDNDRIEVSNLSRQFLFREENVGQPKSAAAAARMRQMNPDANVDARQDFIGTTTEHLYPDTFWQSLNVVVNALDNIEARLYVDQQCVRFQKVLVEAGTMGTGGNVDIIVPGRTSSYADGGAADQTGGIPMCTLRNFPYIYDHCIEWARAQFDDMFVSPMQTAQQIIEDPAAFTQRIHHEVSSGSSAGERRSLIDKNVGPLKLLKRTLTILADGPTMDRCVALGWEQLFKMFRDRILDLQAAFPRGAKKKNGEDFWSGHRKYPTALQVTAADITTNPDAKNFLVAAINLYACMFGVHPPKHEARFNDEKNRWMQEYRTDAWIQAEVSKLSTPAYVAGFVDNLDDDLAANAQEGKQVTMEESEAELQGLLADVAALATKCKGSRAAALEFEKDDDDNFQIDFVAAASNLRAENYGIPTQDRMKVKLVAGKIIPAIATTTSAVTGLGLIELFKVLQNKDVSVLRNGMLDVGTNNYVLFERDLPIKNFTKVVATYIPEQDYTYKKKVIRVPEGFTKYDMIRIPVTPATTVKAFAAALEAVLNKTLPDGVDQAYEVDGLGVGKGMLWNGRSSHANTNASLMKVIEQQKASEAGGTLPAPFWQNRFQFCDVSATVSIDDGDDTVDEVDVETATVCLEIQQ
The test can be described thus: Leishmania donovani Ubiquitin Activating Enzyme (LdE1). Particulars: 30 µM. It is filed as functional.

For test [3], the target named is T2, Aspartate--tRNA(Asp/Asn) ligase (Mycobacterium tuberculosis (strain ATCC 25618 / H37Rv)) (UniProt P9WFW3). Further: in the data most compounds retested in dose-response had high values.
T2 sequence (whole entry): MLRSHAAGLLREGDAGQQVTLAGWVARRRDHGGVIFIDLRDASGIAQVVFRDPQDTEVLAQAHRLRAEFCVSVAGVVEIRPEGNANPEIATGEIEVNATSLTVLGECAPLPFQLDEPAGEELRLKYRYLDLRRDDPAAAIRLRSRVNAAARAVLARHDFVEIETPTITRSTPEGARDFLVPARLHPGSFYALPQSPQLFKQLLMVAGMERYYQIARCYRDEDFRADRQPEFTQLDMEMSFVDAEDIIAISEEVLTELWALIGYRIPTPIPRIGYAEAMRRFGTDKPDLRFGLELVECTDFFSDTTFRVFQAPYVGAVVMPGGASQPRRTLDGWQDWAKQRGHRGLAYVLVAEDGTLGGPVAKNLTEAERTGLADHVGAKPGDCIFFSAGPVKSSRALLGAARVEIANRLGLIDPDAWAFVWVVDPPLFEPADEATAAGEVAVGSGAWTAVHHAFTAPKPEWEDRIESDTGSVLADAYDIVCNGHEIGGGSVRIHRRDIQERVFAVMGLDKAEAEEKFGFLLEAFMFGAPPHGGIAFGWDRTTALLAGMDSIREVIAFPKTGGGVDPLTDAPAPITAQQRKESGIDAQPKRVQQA
The experiment in a line: Assay for Asp RNA synthetase-1 from Mycobacterium tuberculosis. The test is classed as functional. Particulars: 30 µM.

The target in test [4] is AMP-activated protein kinase, AMPK (Homo sapiens) (UniProt P54646+O43741+P54619+Q9UGJ0+Q9Y478+Q13131+Q9UGI9). The experiment in a line: AMP-dependent Kinase enzyme assay. An in vitro enzyme assay that detects ADP turnover that is directly proportional to AMPK activity. This uses naive AMPK that is activated during the assay with MK-8722. It is filed as functional. Particulars: 30 µM.

For test [5], the target named is Sialic acid-binding Ig-like lectin 9 (Homo sapiens) (UniProt Q9Y336). The experiment in a line: Hs-Siglec9 ALPHAscreen SOP 20170721. Particulars: 10 µM. On the technique in general: Alpha assays give light when donor and acceptor beads are brought close together.
Sequence of Sialic acid-binding Ig-like lectin 9 (Homo sapiens) (Q9Y336 whole entry): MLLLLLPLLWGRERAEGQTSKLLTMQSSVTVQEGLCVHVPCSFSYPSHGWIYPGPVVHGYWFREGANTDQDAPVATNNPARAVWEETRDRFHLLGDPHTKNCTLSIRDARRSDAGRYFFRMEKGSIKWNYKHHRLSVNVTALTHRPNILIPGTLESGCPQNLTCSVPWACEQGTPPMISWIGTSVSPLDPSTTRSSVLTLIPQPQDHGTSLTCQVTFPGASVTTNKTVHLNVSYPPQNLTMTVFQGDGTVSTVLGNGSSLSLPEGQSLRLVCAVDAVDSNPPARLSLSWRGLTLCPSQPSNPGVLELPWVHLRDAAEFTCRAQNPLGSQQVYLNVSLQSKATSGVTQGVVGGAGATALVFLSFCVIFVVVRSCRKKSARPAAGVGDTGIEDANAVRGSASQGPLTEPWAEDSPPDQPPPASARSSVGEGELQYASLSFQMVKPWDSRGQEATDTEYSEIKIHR
A further test has as its system Trypanosoma cruzi. The test can be described thus: Trypanosoma cruzi phosphomannomutase and mannose-1-phosphate guanylyltransferase assay. The test is classed as functional. Particulars: 10 µM.
Test [6] deals with T3, Arginase-2, mitochondrial (Homo sapiens) (UniProt P78540).
T3 sequence (whole entry): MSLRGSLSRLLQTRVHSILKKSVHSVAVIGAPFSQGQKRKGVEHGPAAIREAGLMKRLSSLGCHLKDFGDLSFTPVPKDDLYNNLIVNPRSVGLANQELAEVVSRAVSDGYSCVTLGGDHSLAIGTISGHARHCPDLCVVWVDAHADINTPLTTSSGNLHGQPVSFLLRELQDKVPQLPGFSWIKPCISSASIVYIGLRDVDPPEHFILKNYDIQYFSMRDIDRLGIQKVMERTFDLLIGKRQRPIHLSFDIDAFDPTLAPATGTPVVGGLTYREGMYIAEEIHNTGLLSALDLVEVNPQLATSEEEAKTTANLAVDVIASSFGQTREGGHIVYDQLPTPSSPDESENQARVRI
The test can be described thus: in vitro enzyme assay to detect the production of urea directly proportional to the activity of Arginase II. Further: in the data most compounds retested in dose-response had high values. The test is classed as functional. Particulars: 33.3 µM.

The target in test [7] is T4, Proteasome subunit beta (Trypanosoma cruzi) (UniProt O96673).
T4 sequence (whole entry): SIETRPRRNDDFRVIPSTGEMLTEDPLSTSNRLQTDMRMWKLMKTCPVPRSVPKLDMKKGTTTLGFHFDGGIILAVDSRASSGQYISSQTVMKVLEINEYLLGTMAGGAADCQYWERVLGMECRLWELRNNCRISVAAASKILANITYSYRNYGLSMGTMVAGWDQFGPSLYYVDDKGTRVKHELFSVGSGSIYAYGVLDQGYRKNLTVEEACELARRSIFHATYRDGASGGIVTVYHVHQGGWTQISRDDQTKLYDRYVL
The test can be described thus: Trypanosoma cruzi proteasome chymotrypsin-like activity (TcProtChymo) assay. Further: in the data most compounds retested in dose-response had high values. It is filed as functional. Particulars: 9.37 µM.

For a further test, the species on record is Homo sapiens. The experiment in a line: To identify inhibition of the IFN signalling (Jak-Stat) pathway via expression of an eGFP reporter gene under the control of an IFN-stimulated response element (ISRE) containing MxA promoter. The test is classed as functional. Particulars: 30 µM. A general note: Reporter assays use an easily measured gene product as a stand-in for the process of interest.

The target of test [8] is Shiga toxin 2 (Escherichia coli O157:H7) (UniProt P09385+P09386). The experiment in a line: E. coli 0.157:H7 Shiga Toxin SOP - stx2 screening assay. The test is classed as functional. Particulars: 30 µM.
For test [9], the target named is T5, Tyrosyl-tRNA synthetase, putative (Trypanosoma cruzi (strain CL Brener)) (UniProt Q4DSP6).
T5 sequence (whole entry): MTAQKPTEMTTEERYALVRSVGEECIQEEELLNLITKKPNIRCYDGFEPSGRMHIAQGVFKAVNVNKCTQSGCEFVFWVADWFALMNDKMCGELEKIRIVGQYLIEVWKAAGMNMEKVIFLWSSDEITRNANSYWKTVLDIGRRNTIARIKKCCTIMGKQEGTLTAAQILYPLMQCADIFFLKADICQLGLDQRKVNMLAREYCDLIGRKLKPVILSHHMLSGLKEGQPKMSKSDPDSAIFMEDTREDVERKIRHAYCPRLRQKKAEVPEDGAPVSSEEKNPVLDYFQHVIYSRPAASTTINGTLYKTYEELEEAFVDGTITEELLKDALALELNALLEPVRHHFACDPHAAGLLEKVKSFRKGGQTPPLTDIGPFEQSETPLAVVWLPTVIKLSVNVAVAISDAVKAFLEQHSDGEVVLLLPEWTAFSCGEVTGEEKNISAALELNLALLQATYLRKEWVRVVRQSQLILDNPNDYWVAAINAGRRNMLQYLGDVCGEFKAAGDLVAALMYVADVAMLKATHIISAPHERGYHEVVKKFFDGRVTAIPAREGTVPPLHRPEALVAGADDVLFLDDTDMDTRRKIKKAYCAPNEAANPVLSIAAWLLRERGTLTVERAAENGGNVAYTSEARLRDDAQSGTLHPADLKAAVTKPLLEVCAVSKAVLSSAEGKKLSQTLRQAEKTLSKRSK
The test can be described thus: Trypanosoma cruzi tyrosyl tRNA synthetase (TcYRS) _High Tyrosine SOP. Further: in the data most compounds retested in dose-response had high values. The test is classed as functional. Particulars: 30 µM.

The target in test [10] is T5, Tyrosyl-tRNA synthetase, putative (Trypanosoma cruzi (strain CL Brener)). The experiment in a line: Trypanosoma cruzi tyrosyl tRNA synthetase (TcYRS) SOP. The test is classed as functional. Particulars: 30 µM.
For test [11], the target named is Chromo domain-containing protein 1 (Saccharomyces cerevisiae (strain ATCC 204508 / S288c) (Baker's yeast)) (UniProt P32657). The test can be described thus: ScCHD-1 Enzyme Inhibition Assay. Further: in the data most compounds retested in dose-response had high values. It is filed as functional. Particulars: 30 µM.
Sequence of Chromo domain-containing protein 1 (Saccharomyces cerevisiae (strain ATCC 204508 / S288c) (Baker's yeast)) (P32657 whole entry, the tested form may be a part): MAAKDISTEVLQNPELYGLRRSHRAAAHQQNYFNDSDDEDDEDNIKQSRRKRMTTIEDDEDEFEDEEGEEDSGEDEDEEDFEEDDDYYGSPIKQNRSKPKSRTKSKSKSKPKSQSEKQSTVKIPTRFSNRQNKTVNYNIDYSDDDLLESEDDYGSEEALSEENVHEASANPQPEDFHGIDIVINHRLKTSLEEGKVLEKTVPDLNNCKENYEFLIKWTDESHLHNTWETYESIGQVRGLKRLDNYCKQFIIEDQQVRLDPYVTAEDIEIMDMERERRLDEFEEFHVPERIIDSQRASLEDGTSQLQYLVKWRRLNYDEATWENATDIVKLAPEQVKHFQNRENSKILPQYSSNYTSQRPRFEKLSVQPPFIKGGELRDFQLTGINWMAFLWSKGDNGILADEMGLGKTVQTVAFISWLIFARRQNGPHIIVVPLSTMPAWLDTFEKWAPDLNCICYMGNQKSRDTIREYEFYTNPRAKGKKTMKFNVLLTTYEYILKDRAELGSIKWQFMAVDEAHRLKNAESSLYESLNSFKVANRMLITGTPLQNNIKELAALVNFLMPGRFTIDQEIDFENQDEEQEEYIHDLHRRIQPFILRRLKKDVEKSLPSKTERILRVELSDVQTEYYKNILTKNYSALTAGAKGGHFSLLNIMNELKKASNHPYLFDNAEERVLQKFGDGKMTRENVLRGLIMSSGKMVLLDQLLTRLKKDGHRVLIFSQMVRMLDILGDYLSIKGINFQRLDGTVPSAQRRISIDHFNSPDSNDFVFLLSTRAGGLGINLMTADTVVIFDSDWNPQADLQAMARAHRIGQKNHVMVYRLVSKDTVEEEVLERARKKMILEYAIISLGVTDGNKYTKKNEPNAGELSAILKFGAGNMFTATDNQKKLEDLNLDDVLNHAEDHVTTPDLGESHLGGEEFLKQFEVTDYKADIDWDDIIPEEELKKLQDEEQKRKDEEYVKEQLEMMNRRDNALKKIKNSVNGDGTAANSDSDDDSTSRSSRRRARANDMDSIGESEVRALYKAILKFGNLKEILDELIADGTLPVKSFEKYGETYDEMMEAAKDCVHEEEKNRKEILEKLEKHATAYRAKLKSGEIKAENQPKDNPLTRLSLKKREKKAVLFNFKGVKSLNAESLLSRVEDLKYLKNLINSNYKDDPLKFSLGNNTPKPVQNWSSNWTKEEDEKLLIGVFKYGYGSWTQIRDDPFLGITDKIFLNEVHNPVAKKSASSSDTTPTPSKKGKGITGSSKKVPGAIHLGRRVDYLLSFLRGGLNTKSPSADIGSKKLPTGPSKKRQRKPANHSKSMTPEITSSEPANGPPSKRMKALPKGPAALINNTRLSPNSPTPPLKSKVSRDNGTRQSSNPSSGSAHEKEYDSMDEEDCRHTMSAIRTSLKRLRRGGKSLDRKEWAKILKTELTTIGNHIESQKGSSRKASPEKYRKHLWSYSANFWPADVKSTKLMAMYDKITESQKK

For some of these results: Entries with a potency or affinity are not part of this list.

Sequence of Protein translocase subunit SecA (Escherichia coli (strain K12)) (P10408 whole entry): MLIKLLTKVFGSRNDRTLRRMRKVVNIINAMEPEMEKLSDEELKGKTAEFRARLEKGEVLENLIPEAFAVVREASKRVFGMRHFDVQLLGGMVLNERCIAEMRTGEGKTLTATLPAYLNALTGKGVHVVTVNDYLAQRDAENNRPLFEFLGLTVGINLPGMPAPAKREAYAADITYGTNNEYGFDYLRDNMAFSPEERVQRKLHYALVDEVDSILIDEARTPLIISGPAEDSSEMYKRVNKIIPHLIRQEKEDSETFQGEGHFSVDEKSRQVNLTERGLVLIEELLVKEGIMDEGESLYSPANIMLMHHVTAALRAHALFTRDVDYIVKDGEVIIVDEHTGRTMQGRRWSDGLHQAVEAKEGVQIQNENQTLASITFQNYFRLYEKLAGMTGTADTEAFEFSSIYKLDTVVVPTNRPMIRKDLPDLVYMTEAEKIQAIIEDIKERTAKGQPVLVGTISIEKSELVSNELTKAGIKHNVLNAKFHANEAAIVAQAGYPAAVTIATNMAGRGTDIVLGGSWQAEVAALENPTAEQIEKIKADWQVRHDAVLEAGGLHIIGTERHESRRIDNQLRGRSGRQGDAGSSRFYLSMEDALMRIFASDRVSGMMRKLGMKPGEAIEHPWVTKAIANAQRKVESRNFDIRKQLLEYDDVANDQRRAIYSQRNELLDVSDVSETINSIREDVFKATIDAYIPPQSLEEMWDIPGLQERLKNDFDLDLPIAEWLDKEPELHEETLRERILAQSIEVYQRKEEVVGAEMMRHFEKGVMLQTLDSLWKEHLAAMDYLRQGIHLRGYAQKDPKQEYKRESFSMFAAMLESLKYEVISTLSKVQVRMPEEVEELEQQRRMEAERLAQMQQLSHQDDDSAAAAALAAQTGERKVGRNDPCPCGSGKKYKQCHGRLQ

Regarding `CN(C)c1ncc2c(n1)C1(CCN(Cc3ccccc3)C1)COC2` (configuration not stated), the Percent Effect is -2.14% in [1]; -5.48% in [2]; -5.72% in test [3]; 3.1% in test [4]; 1.95% in [5]; 2.78% in the test on Trypanosoma cruzi. The Percent Effect is 1.2% in test [6]; 10.9% in test [7]; -0.512% in the test listed under Homo sapiens; -67% in test [8]; 5.21% in [9]; 3.7% in test [10]. In addition, the Percent Effect in test [11] is -6.91%.

On to `CN1C(=O)C2(CCN(CCO)C2)c2ccccc21` (configuration not stated), for which the Percent Effect in [1] is -3.9%; in test [2], 10.8%; in test [3], -3.9%; in [4], 5.24%; in test [5] it was -5.82%; in the test on Trypanosoma cruzi, -4.01%. Moreover, the Percent Effect in test [6] was 0.319%; in test [7], 24.9%; in the test listed under Homo sapiens, -2.44%; in test [8] it was -6.34%; in [9] it was 1.08%; in test [10], 12.8%. The Percent Effect in test [11] was -1.83%.

Turning to `COc1ccc(-c2n[nH]cc2C2SCC(=O)Nc3[nH]ncc32)cc1` (configuration not stated), the Percent Effect in [1] was -3.63%; in test [2], 0%; in [3] it was 0.479%; in test [4], 21.7%; in test [5] it was 3.15%; in the test on Trypanosoma cruzi it was -3.41%. In addition, the Percent Effect is -17.8% in [6]; 14.9% in [7]; 16.2% in the test filed under Homo sapiens; -3.31% in test [8]; 2.13% in [9]; 7.79% in test [10]. The Percent Effect in [11] is 0.161%.

Consider `COc1cccc(CCNCc2c(C)nn(C)c2N(C)C)c1`, for which the Percent Effect in [1] is -3.25%; in test [2], 10.5%; in test [3] it was -2.61%; in [4], -2.73%; in test [5] it was 0.941%; in the test with Trypanosoma cruzi it was -4.13%. Besides, the Percent Effect in test [6] was -3.45%; in test [7] it was 13.4%; in the test filed under Homo sapiens, -20.1%; in test [8], 28.4%; in test [9], 3.43%; in test [10], 12.2%. In addition, in [11], the Percent Effect is -4.73%.

The values are drawn from ChEMBL document CHEMBL3988442, “University of Dundee, Small-Polar-MMV Screening Library” (2021).
